Measured values: PubChem BioAssay (NCI)
Compounds without any hit were thinned out: in the full panel of roughly 79,000, 15% have a hit. Unmarked numbers belong to inactive results. Active and inactive are the calls of the source. Rule as the data show it: active = growth inhibition above about 70%; inactive = the rest. Where a SMILES comes first, the peptide text is derived from it. [ ]: non-standard residue; d: D form. The star is where a group is joined. ξ: configuration not given here. Boc = CC(C)(C)OC(=O)*; ξV = CC(C)C(N)C(=O)O; OBn = c1ccc(CO*)cc1

Columns and labels:
[1] = NCI Yeast Anticancer Drug Screen. Data for the rad50 strain (AID 155);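 also: 0% = growth of vehicle-only cultures of the same strain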; conditions: S. cerevisiae rad50 strain growth inhibition; at 50.0 µM; hits give high values
Method in brief: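 Cells are treated with compound, grown, and their growth is then scored against vehicle-only cultures of the same repair-deficient yeast strain.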

[2] = NCI Yeast Anticancer Drug Screen. Data for the mec2-1 strain (AID 157); conditions: S. cerevisiae mec2-1 strain, at 50.0 µM, hits give high values
Method in brief: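 Mutant yeast (mec2-1) grown with compound; growth inhibition relative to vehicle control reported.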

[3] = NCI Yeast Anticancer Drug Screen. Data for the sgs1 mgt1 strain (AID 161);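 also: 0% = growth of cultures given vehicle only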; conditions: S. cerevisiae sgs1 mgt1 strain, at 50.0 µM, hits give high values
Method in brief: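 This yeast growth screen uses a strain with defined DNA-repair lesions; compound-treated growth is compared with vehicle-treated growth.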

[4] = NCI Yeast Anticancer Drug Screen. Data for the cln2 rad14 strain (AID 165);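 also: 0% = growth equal to vehicle treated cultures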; conditions: S. cerevisiae cln2 rad14 strain, at 50.0 µM, hits give high values
Method in brief: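 Readout is yeast growth inhibition versus vehicle-treated controls, using a strain with cln2 and rad14 alterations exposed to compound.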

[5] = NCI Yeast Anticancer Drug Screen. Data for the bub3 strain (AID 167); conditions: S. cerevisiae bub3 mutant strain, at 50.0 µM, hits give high values
Method in brief: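 Part of a panel of yeast mutants defective in DNA damage repair or cell cycle regulation. Each strain is grown with compound, and inhibition is calculated relative to solvent-treated cultures.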

[6] = NCI Yeast Anticancer Drug Screen. Data for the mlh1 rad18 strain (AID 175); conditions: S. cerevisiae mlh1 rad18 strain growth inhibition; at 50.0 µM; hits give high values
Method in brief: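 Genetically defined yeast (DNA repair-deficient) exposed to compounds; growth inhibition determined relative to vehicle.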

Compound | growth inhibition [1] [%] | growth inhibition [2] [%] | growth inhibition [3] [%] | growth inhibition [4] | growth inhibition [5] [%] | growth inhibition [6]
CSC(/C=C/c1ccccc1)=Nc1ccccc1 | 3.2 | 11.9 | -0.9 | -21.6% | 23.6 | 15%
C=C1C(=O)OC2/C=C(\C)C(=O)CC3OC(C)(C)OC3(C)CC(OC(=O)/C(C)=C/C)C12 (stereo not given) | 15.4 | -14 | 16.6 | 9.6% | -16.2 | -30.6%
COC(=O)c1ccc(NC(C)=O)c([N+](=O)[O-])c1 | 3.35 | -7.7 | -11.4 | -21.9% | -26.1 | 16.4%
CCN(CC)CCN(C(=S)Nc1ccccc1)c1ccccc1 | 5 | 28.1 | 17.6 | -10.1% | 9.5 | 27.4%
CC1=NN(C(=O)c2ccccc2O)C(=O)/C1=C/c1cccc([N+](=O)[O-])c1 | 47.8 | 26.9 | 37.1 | 28.1% | 61.1 | 33.8%
COc1ccc(C(=O)C(C(=O)CCC(=O)Nc2cccc(Cl)c2)c2ccc(OC)cc2)cc1 (stereo not given) | -25.1 | -9.4 | -20.2 | -4.9% | 0.5 | -0.15%
Cc1ccc(N2CCN(C(=O)c3ccccc3)CC2)cc1 | -16.9 | 1.55 | -2.45 | -13.6% | 16.5 | -9.35%
Cc1ccc(NC(=O)C(c2ccccc2)c2ccccc2)cc1 | 0.15 | 19.4 | 3.8 | -2.55% | 20.2 | 6.75%
O=C(OCC(COC(=O)c1ccccc1)OC(=O)c1ccccc1)c1ccccc1 | -7.15 | 2.15 | 8.8 | -24.6% | 38.8 | 0.65%
COc1ncn(C2CC(OC(=O)c3ccc(C)cc3)C(COC(=O)c3ccc(C)cc3)O2)c(=O)n1 (stereo not given) | -8.3 | -9.1 | -14.7 | -22.4% | -0.6 | -3.05%
CC(C)C(NC(=O)OC(C)(C)C)C(=O)NCC(=O)OCc1ccccc1 (stereo not given) (Boc-[ξV]-Gly-OBn) | -37.9 | -36 | 12.2 | -3.3% | -8.6 | -21.6%
CCc1cccc(CC)c1N1C(=O)C2C(C1=O)C1(Cl)C(Cl)=C(Cl)C2(Cl)C1(Cl)Cl (stereo not given) | 37.4 | 50.6 | 65.4 | 74.2% (active) | 61 | 87.6% (active)
Cc1noc(C)c1N=Nc1ccc2nonc2c1N | -15.5 | 7.6 | -14.1 | 16.5% | 9.35 | 3.05%
CC(=O)C(N)C(C)C (stereo not given) | 5.4 | -3.7 | 19.2 | 7.9% | 1.65 | 7.95%
CC(=O)NOCC1NC(=O)C(CONC(C)=O)NC1=O (stereo not given) | 14 | 18.1 | -47.1 | -3.4% | -48.2 | -54.6%
N#CC1(C#N)CC1(C#N)C#N | 7.9 | 16.4 | -1.75 | 27.1% | 12.7 | 15.2%
O=c1cc(NC(c2ccccc2)c2ccccc2)[nH]c(=O)[nH]1 | -5.25 | 22.1 | 8.95 | -10.4% | 19.1 | 27.6%
COc1cc(NS(C)(=O)=O)ccc1Nc1c2ccc(N(C)C)cc2nc2cc(N(C)C)ccc12 | 29.1 | -4.8 | 1.05 | 6.7% | -8.6 | -9.85%
Nc1ncnc2c1ccn2C1OC2COP(=O)(O)OC2C1O (stereo not given) | -12.6 | -31.4 | -7.1 | 8.45% | -18.3 | -15.1%
O=C1CC2(CCN(Cc3ccccc3)CC2)C(=O)N1N1CCCCC1 | 50.9 | 33.3 | 57.8 | 41.9% | 43.8 | 50.4%

Compound | growth inhibition [1] [%] | growth inhibition [2] [%] | growth inhibition [3] [%] | growth inhibition [4] | growth inhibition [5] [%] | growth inhibition [6]
CC(=O)[O-].Cc1ccnc(NS(=O)(=O)c2ccc(N=Cc3ccccc3[O-])cc2)n1.Cc1ccnc(NS(=O)(=O)c2ccc(N=Cc3ccccc3[O-])cc2)n1.[Cu+2] | 9 | 2 | 2.6 | 19.1% | 11.1 | 34.4%
CCOC(=O)C(CC(CC(C(=O)OCC)C(=O)OCC)=C(C)C)C(=O)OCC | 36.1 | 0.65 | 15 | -14.5% | 24.2 | 15.4%
CCOC(=O)C(C)=P(c1ccccc1)(c1ccccc1)c1ccccc1 | -1.6 | -5.8 | -1 | -39.2% | -0.7 | -11.3%
Cc1cc(Cl)cc2c1NC(=O)C2(O)CC(=O)c1ccco1 (stereo not given) | 6.55 | -12.4 | -13.8 | 9.65% | -11.7 | -4.65%
CC(=O)OCCCC1CO1 (stereo not given) | 14.9 | -13.7 | -1.4 | 3.15% | -14.2 | 10.6%
CN1CCc2c1nc(-c1ccc(Cl)cc1)c1c2N(C)CC1 | 5.15 | 1.5 | 0 | 9% | -9.55 | -7.35%
O=C(O)CCCC[P+](c1ccccc1)(c1ccccc1)c1ccccc1 | 21.1 | 7.8 | 13.5 | 7.5% | 35.3 | 27.8%
COC1/C=C/OC2(C)Oc3c(C)c(O)c4c(O)c(c(/C=N/N(C)c5ccc([N+](=O)[O-])cc5[N+](=O)[O-])c(O)c4c3C2=O)NC(=O)C(C)=C/C=C/C(C)C(O)C(C)C(O)C(C)C(OC(C)=O)C1C (stereo not given) | 10.2 | 55.6 | 31.5 | 63.6% | 40.3 | 56%
CCc1n[nH]c(=O)n1/N=C/c1ccc(C)cc1 | -0.2 | -3.3 | -4.85 | -0.3% | 3.8 | -2.25%
N#CCCNC1CCCCC1 | 2.95 | 4 | 2.5 | -14.3% | 0.85 | -0.25%
COC1OCC2OC3(CCCCC3)OC2C1SCc1ccccc1 (stereo not given) | 8.05 | -9.85 | 10.8 | -7.4% | -10.4 | -5.25%
COc1ccc(CCNC(=S)N/C=C\c2nc3ccccc3[nH]c2=O)cc1OC | 11.1 | 2.8 | 6.15 | 11.3% | 8 | 19.9%
NS(=O)(=O)c1ccc(C(=O)O)s1 | -12.1 | -11.2 | -10.3 | -11% | 11.6 | -18.1%
C[C@H]1S[C@H](c2c(F)cccc2F)n2c1nc1ccccc12 | 9.5 | -10.6 | 43.8 | -0.25% | 26.6 | 35%
COc1ccc(C2CC(c3cc(C)ccc3O)=NC(N)=N2)cc1 (stereo not given) | 19.6 | 12.8 | 15.8 | 13.2% | 13.4 | 23.4%
O=C1c2ccccc2C(=O)N1CNc1ccccc1S | 13.2 | 5.1 | 19.6 | 28.4% | 22.1 | -8%
CC(=O)CC(C)(C)OCc1ccccc1 | -21.9 | -4.95 | -12.2 | -43.4% | 0.4 | 26.1%
O=c1c2ccccc2nc(-c2ccccc2Cl)n1NCC1(O)OCC(O)C(O)C1O (stereo not given) | 12 | 5.2 | 16.6 | -13.2% | -1.2 | 3.25%
Cc1ccc(C(=O)N2CCCCC2)cc1N=NN(C)C | 0.05 | -25.5 | -25.6 | 14.3% | -17.6 | -21.1%
CC(C(=O)O)C(C)C(=O)Nc1ccccc1 (stereo not given) | 33.9 | 6.15 | 11.1 | 24.4% | 1.5 | 28.4%
